The values that follow come from the supplement of paper PMC10849652.

What all share (assay): log2 fold change, soluble protein after heating vs DMSO (PISA); higher = thermal stabilisation; K562 lysate, 10 uM; active = over 0.2 and 3.5 SD of the protein, either way, in both replicates (recomputed)
Compound in one test: C#Cc1cccc(Nc2ncnc3cc(OCCOC)c(OCCOC)cc23)c1 [erlotinib]
An outline of the steps:
(§1)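 Pellets of K562 cells were dounce-homogenised in PBS pH 7.4 with 1 mM MgCl2, and the crude extract was held at 1 mg/mL protein for a 30 min treatment with 10 μM compound. Aliquots were heated for 3 min over 48°C-58°C and pooled before NP-40 was added to 0.5% at 4°C. The supernatant from 21,000xg for 90 min was quantified by TMTpro 16plex LC-MS/MS with channel sums equalised. Values are reported from duplicates as log-two fold change in thermal stability relative to solvent controls.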

Compound in test [1]: C/C(=N\NC(=O)C1=CC(=CC=C1)S(=O)(=O)N2CCOCC2)/C3=C(C=CC(=C3)Cl)O
An outline of the steps:
as §1

Compound in test [2]: C1=CC(=CC=C1C2=NC3=C(N2)C=C(C=C3)C(=O)N)OC4=CC=C(C=C4)Cl
An outline of the steps: as §1

Compound in test [3]: C1=CC2=C(C=CC(=C2)/C=C\3/C(=O)NC(=NCC4=CC=CS4)S3)N=C1
An outline of the steps:
as §1

Compound in test [4]: C1=CC2=NC=CN=C2C=C1/C=C/3\C(=O)NC(=O)S3
Summed up:
as §1

Compound in test [5]: C1=CC=C(C=C1)C2=NC(=C(N2)C3=CC=NC=C3)C4=CC(=C(C=C4)Cl)O
Summed up: as §1

Compound in test [6]: C1=CC=C2C(=C1)C3=NNC4=CC=CC(=C43)C2=O
An outline of the steps:
as §1

Compound in test [7]: C1CCN(C1)C(=O)NC2=CC=CC(=C2)NC3=NC=C(C(=N3)NCCC4=CN=CN4)Br
An outline of the steps: as §1

Compound in test [8]: C1CN(CCC1(CC2=CC=C(C=C2)Cl)N)C3=NC=NC4=C3C=CN4
An outline of the steps:
as §1

Compound in a further test: C1COCCN1CCN2C3=CC=CC=C3N=C2NC(=O)C4=CC(=CC=C4)[N+](=O)[O-] [IRAK-1-4 Inhibitor I]
Summed up: as §1

Targets with a hit are over-represented here; the source holds about 8,800 in all. About 0.5% of all pairs of compound and target were hits. A number with no mark means an inactive call.

Sequence of UniProt Q16629 (Q16629 whole entry, looked up): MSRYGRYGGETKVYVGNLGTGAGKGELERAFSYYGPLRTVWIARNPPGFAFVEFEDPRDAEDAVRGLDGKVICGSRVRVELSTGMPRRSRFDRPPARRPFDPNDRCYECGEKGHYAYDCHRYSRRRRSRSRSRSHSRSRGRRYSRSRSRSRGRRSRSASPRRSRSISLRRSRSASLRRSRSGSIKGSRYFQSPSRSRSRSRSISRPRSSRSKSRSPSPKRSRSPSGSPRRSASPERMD
Sequence of UniProt Q15796 (Q15796 whole entry, looked up): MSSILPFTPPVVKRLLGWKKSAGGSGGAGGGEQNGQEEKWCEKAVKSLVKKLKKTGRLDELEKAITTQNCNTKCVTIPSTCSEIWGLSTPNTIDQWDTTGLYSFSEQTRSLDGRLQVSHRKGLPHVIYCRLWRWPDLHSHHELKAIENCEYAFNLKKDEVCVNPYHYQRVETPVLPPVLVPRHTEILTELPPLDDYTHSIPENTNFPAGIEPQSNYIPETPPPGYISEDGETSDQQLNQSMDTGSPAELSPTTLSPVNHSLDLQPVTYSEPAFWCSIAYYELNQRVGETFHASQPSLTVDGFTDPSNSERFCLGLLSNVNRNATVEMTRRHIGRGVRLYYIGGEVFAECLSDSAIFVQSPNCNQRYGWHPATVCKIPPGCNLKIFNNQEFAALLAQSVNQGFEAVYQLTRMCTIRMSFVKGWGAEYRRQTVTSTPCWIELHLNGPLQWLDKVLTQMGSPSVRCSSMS
Sequence of UniProt O14975 (O14975 whole entry, looked up): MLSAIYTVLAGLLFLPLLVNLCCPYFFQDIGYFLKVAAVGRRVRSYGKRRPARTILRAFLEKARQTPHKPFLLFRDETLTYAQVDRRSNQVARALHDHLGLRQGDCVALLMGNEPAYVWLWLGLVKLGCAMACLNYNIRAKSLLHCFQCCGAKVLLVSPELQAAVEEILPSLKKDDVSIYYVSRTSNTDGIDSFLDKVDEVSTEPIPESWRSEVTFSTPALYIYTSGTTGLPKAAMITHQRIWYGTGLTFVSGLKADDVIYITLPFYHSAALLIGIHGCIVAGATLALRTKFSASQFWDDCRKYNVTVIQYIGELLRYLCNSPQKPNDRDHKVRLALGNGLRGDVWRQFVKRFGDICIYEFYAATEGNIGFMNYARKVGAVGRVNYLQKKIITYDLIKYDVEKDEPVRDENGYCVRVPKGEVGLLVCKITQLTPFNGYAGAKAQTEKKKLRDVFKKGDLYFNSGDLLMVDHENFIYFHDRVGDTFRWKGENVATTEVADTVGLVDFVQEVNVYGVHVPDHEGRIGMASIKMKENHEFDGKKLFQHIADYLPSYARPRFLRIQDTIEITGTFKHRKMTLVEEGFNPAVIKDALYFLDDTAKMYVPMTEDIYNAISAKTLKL
Sequence of UniProt Q96JI7 (Q96JI7 whole entry, looked up): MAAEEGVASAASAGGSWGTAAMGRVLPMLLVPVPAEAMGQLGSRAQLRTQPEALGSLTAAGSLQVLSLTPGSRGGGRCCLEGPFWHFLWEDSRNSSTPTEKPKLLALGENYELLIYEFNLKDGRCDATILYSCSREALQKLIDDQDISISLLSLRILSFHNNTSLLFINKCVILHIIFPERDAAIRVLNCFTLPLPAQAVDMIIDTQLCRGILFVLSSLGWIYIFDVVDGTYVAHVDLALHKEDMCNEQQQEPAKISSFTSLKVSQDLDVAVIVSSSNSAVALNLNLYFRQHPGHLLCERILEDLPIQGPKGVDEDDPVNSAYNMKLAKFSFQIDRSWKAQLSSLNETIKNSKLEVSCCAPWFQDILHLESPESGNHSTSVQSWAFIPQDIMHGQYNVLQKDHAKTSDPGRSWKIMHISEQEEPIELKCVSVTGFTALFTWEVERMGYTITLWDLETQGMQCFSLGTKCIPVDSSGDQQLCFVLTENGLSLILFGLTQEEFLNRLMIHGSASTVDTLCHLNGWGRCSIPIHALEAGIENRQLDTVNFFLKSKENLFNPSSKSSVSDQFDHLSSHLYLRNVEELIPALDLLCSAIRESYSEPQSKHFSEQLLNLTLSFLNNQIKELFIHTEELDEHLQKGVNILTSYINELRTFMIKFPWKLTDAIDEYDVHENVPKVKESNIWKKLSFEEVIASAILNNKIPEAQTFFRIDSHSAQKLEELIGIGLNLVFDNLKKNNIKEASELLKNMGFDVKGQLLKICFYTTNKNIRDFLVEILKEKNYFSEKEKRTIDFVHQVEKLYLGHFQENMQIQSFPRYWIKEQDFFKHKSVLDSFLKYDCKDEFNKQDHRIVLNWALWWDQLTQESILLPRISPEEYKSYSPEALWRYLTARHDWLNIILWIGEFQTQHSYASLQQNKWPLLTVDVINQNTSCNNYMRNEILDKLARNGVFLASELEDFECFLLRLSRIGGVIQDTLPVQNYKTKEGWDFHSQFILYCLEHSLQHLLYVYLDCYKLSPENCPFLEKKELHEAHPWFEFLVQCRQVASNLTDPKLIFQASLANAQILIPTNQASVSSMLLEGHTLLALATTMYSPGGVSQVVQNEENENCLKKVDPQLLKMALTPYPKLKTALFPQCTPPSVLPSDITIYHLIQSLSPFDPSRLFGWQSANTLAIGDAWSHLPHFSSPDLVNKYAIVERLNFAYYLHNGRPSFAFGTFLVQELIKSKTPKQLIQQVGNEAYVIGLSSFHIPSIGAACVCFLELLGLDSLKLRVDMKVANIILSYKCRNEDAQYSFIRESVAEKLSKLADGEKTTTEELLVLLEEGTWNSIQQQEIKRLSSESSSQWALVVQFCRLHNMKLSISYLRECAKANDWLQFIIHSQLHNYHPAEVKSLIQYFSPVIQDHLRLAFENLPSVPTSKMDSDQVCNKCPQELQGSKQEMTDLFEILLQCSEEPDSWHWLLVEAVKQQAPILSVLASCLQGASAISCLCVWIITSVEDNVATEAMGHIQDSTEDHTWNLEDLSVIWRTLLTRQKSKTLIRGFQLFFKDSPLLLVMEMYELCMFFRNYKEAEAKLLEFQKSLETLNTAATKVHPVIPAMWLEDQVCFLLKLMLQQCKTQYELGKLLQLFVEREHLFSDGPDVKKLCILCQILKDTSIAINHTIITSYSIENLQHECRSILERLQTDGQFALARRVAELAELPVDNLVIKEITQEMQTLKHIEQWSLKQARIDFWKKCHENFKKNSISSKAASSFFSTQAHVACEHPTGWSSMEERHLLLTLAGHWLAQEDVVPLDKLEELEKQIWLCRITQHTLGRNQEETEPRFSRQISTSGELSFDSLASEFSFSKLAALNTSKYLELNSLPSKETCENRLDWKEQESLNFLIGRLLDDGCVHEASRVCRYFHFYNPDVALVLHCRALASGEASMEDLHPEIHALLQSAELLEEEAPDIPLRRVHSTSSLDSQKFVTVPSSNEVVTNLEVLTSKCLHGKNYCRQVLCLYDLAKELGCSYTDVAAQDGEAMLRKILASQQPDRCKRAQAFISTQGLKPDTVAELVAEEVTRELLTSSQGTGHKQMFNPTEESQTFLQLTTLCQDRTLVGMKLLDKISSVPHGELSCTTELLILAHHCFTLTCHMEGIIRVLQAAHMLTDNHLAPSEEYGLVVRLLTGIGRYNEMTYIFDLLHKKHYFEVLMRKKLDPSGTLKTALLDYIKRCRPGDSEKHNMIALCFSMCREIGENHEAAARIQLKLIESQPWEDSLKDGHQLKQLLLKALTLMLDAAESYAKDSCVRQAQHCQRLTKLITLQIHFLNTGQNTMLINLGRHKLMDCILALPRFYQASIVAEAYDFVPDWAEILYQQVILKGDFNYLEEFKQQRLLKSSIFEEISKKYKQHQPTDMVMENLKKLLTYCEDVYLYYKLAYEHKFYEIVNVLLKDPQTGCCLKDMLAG
Sequence of UniProt O60225 (O60225 whole entry, looked up): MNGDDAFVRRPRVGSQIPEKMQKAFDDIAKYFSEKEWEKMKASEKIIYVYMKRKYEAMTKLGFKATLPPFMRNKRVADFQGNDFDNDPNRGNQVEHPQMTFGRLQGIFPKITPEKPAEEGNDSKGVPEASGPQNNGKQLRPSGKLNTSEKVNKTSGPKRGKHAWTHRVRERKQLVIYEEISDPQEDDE
Sequence of UniProt Q6KCM7 (Q6KCM7 whole entry, looked up): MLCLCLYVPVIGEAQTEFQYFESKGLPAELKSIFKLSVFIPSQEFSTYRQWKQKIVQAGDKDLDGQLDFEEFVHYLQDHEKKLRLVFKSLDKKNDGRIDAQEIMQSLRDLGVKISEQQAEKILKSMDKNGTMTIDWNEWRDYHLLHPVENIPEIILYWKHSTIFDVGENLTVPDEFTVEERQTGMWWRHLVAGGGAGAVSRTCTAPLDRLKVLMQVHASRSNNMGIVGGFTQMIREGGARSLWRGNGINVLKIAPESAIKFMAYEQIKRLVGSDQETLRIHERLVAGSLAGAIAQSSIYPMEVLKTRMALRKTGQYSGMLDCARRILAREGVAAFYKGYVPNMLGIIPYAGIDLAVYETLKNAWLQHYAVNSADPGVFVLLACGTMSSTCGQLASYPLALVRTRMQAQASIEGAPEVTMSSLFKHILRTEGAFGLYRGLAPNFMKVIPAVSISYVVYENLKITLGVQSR
Sequence of UniProt Q96BD8 (Q96BD8 whole entry, looked up): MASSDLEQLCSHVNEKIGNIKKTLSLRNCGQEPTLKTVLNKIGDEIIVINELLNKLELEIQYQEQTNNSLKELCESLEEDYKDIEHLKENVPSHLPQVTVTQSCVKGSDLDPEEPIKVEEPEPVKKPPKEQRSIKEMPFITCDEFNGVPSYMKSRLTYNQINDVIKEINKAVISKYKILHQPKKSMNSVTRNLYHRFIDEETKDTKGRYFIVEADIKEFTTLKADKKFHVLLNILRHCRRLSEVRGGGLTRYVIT
Sequence of UniProt Q01130 (Q01130 whole entry, looked up): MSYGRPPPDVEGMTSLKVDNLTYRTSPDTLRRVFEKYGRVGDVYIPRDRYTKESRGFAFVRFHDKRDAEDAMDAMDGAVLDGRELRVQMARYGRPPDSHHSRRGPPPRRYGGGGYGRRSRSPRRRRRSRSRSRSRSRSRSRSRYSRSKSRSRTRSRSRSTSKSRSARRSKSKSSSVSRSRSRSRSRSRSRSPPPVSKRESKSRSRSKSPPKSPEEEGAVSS

As for SSX5 isoform 2 (UniProt O60225), the log2 fold change in the test with erlotinib was -0.302; in test [1], 0.12; in [2], -0.142; in test [3], 0.195; in [4] it was -0.125; in test [5], 0.043. Also, the log2 fold change in test [6] was -0.027; in test [7], 0.23; in [8], -0.219; with IRAK-1-4 Inhibitor I, 0.007.

For the target SPNS1 (UniProt Q9H2V7), the log2 fold change with erlotinib is 0.015; in test [1], -0.043; in [2], -0.02; in test [3] it was 0.043; in test [4] it was -0.031; in [5], 0.029. Moreover, the log2 fold change was -0.063 in [6], 0 in [7], 0.044 in [8] and 0.032 with IRAK-1-4 Inhibitor I.

Turning to SNX6, A0A0A0MRI2, the log2 fold change is 0.012 with erlotinib; 0.056 in [1]; -0.029 in [2]; 0.04 in test [3]; -0.028 in [4]; 0.013 in [5]. Moreover, the log2 fold change in test [6] is -0.073; in test [7] it was 0.024; in test [8], -0.047; in the test with IRAK-1-4 Inhibitor I, -0.013.

As to SLC25A25 isoform 3 (UniProt Q6KCM7), the log2 fold change was -0.029 in the test with erlotinib; 0.054 in test [1]; -0.038 in [2]; 0.039 in test [3]; -0.003 in test [4]; -0.027 in test [5]. Further, the log2 fold change is 0.01 in [6], 0.011 in [7], -0.026 in test [8] and -0.041 with IRAK-1-4 Inhibitor I.

Take SRSF7 (UniProt Q16629): the log2 fold change with erlotinib is 0.019; in test [1], -0.068; in [2] it was -0.043; in test [3] it was 0.002; in [4], -0.066; in test [5] it was -0.02. Further, the log2 fold change in [6] was -0.016; in test [7], 0.032; in test [8], 0.008; with IRAK-1-4 Inhibitor I it was -0.03.

Turning to SMARCAD1 isoform 2 (UniProt Q9H4L7), the log2 fold change is 0 in the test with erlotinib; 0.022 in test [1]; -0.039 in test [2]; 0.023 in [3]; -0.019 in test [4]; 0.041 in test [5]. For the same target, the log2 fold change in test [6] is -0.052; in [7] it was -0.051; in [8], 0.003; with IRAK-1-4 Inhibitor I, -0.006.

For the target SMC6 (UniProt Q96SB8), the log2 fold change with erlotinib is 0.02; in test [1], 0.038; in test [2], -0.03; in [3], -0.002; in [4], -0.009; in [5], 0.019. Further, the log2 fold change in test [6] was -0.055; in test [7], -0.031; in [8] it was 0.03; with IRAK-1-4 Inhibitor I it was 0.01.

Regarding SKA1 (UniProt Q96BD8), the log2 fold change was -0.029 with erlotinib; -0.015 in test [1]; 0.029 in [2]; 0.072 in [3]; -0.062 in [4]; 0.065 in test [5]. The log2 fold change is -0.06 in test [6], 0.02 in [7], -0.094 in test [8] and 0.013 with IRAK-1-4 Inhibitor I.

In the case of SSB (UniProt E7ERC4), the log2 fold change is -0.03 in the test with erlotinib; 0.071 in [1]; -0.063 in [2]; 0 in test [3]; 0.02 in test [4]; 0.015 in test [5]. For the same target, the log2 fold change is -0.142 in test [6], 0.089 in test [7], 0.01 in test [8] and -0.043 with IRAK-1-4 Inhibitor I.

With SRSF2 (UniProt Q01130), the log2 fold change with erlotinib was 0.005; in test [1], 0.041; in test [2], 0.026; in test [3] it was -0.038; in test [4] it was -0.018; in test [5], -0.017. The log2 fold change in test [6] is -0.031; in test [7], 0.023; in test [8], -0.037; with IRAK-1-4 Inhibitor I, 0.04.

Take SMAD2 (UniProt Q15796): the log2 fold change is 0.14 in the test with erlotinib; 0.062 in test [1]; -0.018 in test [2]; 0.03 in [3]; 0.002 in [4]; 0.074 in test [5]. The log2 fold change in test [6] was -0.003; in [7] it was 0.004; in test [8] it was 0.035; with IRAK-1-4 Inhibitor I it was -0.03.

SPG11 (UniProt Q96JI7): the log2 fold change in the test with erlotinib was 0.05; in test [1], 0.033; in test [2], 0.005; in test [3], -0.012; in test [4] it was 0.333; in test [5] it was 0.076. The log2 fold change is 0.025 in test [6], -0.016 in [7], 0.019 in test [8] and 0.023 in the test with IRAK-1-4 Inhibitor I.

For SQLE (UniProt Q14534), the log2 fold change was -0.025 with erlotinib; 0.056 in [1]; 0.019 in test [2]; -0.03 in test [3]; -0.028 in test [4]; 0.007 in test [5]. Also, the log2 fold change in [6] is 0.074; in [7], -0.019; in test [8], -0.084; in the test with IRAK-1-4 Inhibitor I, 0.023.

SPAG5 (UniProt Q96R06): the log2 fold change with erlotinib is 0.013; in test [1] it was 0.012; in [2], -0.054; in test [3], 0.003; in test [4], -0.008; in test [5] it was 0.014. For the same target, the log2 fold change in test [6] was 0.018; in [7], -0.009; in [8] it was -0.011; in the test with IRAK-1-4 Inhibitor I, 0.

With SLC27A2 (UniProt O14975), the log2 fold change was -0.025 in the test with erlotinib; 0.478 (active) in [1]; -0.122 in [2]; 0.099 in test [3]; 0.048 in [4]; 0.007 in [5]. In addition, the log2 fold change is -0.016 in [6], -0.038 in [7], -0.035 in [8] and 0.614 (active) with IRAK-1-4 Inhibitor I.
